Measured values: article PMC7862700, “An all-to-all approach to the identification of sequence-specific readers for epigenetic DNA modifications on cytosine”

Key:
Experiment in all cases: DAPPL (digital affinity profiling via proximity ligation, sequencing); 10 mM Tris-HCl pH 7.5, 50 mM NaCl, 1 mM DTT, 4% glycerol, room temperature, 30 min; GST-TFs on glutathione beads, 16-mer random dsDNA library, 0.1% formaldehyde crosslink after washing; high values mean tight binding
Details in all cases: protein: recombinant; tags: N-terminal GST; dsDNA, one strand shown
ELK1 = target: T1, ELK1 (Homo sapiens, UniProt P19419 1-428)
T1 sequence: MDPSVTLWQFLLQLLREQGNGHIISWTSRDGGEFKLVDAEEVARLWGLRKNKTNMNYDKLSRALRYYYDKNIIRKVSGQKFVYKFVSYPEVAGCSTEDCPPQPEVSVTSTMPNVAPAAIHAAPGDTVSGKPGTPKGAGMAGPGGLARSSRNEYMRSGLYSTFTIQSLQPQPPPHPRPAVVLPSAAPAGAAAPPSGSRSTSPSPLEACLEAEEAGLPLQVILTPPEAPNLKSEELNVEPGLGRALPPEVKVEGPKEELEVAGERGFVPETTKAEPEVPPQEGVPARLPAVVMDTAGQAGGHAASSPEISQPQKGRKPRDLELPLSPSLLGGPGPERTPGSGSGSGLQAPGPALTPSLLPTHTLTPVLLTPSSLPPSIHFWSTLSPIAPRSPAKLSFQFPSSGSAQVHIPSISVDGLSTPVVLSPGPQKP
Procedure, shortened: (§1)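 Human transcription factors fused to GST were expressed in yeast, captured on glutathione beads, given DNA barcodes and pooled with a GST-only negative control. Pools were incubated with 200 nmole of a 16-mer random double-stranded DNA library in Tris/NaCl/DTT/glycerol buffer at room temperature for 30 min. They were then washed, crosslinked with 0.1% formaldehyde, proximity-ligated (BsaI/T4 ligase, 1 h, 37 °C), PCR-amplified and sequenced on an Illumina NextSeq500. Binding signal is each 6-mer's read frequency for a factor divided by its frequency for the GST control.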

GABPA = target: T2, GABPA (Homo sapiens, UniProt Q06546 1-454)
T2 sequence: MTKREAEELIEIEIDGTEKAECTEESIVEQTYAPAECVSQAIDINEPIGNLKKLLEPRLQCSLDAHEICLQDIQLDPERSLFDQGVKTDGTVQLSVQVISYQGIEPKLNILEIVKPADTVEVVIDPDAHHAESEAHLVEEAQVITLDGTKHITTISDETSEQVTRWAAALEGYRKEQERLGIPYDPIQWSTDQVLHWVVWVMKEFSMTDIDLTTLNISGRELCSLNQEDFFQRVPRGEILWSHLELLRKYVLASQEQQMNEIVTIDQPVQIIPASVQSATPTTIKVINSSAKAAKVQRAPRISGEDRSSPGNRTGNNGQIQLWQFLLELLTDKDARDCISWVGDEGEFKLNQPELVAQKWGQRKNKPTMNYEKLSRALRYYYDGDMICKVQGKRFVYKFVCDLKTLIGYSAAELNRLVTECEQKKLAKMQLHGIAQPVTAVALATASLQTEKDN
Procedure, shortened: as §1

ERG = target: T3, ERG (Homo sapiens, UniProt P11308 1-479)
T3 sequence: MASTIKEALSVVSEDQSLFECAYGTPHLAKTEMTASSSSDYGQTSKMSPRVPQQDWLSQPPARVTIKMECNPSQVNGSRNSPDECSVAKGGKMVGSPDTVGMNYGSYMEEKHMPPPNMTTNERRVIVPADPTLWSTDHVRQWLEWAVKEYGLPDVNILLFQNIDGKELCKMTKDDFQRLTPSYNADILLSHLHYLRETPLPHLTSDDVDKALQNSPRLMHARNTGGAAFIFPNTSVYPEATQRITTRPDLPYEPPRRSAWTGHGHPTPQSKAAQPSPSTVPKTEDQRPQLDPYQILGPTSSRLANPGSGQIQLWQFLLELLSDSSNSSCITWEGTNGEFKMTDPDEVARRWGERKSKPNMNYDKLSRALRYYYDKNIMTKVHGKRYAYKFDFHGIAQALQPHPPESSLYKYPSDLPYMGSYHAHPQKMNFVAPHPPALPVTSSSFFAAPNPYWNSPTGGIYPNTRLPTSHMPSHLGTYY
Procedure, shortened: as §1

ELF1 = ELF1 (Homo sapiens, UniProt P32519 1-619)
Procedure, shortened: as §1

EHF = target: T4, EHF (Homo sapiens, UniProt Q9NZC4 1-300)
T4 sequence: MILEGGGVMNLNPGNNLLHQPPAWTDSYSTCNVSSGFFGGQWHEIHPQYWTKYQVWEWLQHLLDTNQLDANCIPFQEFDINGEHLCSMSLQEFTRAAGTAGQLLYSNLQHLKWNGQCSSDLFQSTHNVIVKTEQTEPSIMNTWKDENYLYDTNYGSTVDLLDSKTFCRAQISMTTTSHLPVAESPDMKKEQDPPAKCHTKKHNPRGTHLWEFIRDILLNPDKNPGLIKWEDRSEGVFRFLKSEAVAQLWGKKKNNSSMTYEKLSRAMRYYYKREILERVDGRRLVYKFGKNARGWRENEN
Procedure, shortened: as §1

SPIB = SPIB (Homo sapiens, UniProt Q01892 1-262)
Procedure, shortened: as §1

FEV = target: T5, FEV (Homo sapiens, UniProt Q99581 1-238)
T5 sequence: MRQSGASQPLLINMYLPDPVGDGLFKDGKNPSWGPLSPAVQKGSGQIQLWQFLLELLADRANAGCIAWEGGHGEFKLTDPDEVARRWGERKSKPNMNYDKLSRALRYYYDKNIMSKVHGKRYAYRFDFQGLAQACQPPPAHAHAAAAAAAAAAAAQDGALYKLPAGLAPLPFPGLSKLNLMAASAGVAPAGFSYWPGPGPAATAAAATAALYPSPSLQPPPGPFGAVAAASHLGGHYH
Procedure, shortened: as §1

ETV5 = ETV5 (Homo sapiens, UniProt P41161 1-510)
Procedure, shortened: as §1

ELK4 = target: T6, ELK4 (Homo sapiens, UniProt P28324-2 1-405)
T6 sequence: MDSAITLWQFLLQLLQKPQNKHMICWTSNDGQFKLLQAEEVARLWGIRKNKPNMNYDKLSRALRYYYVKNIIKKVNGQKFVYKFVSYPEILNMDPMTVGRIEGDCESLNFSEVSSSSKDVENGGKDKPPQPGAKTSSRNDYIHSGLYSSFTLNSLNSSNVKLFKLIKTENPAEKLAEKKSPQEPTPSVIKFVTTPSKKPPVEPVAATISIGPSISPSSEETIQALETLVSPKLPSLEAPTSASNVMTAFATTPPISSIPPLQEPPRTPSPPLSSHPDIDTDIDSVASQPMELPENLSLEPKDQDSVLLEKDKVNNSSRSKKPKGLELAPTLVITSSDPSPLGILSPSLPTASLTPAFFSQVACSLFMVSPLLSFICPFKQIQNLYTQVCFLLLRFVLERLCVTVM
Procedure, shortened: as §1

ELF3 = target: T7, ELF3 (Homo sapiens, UniProt P78545 1-371)
T7 sequence: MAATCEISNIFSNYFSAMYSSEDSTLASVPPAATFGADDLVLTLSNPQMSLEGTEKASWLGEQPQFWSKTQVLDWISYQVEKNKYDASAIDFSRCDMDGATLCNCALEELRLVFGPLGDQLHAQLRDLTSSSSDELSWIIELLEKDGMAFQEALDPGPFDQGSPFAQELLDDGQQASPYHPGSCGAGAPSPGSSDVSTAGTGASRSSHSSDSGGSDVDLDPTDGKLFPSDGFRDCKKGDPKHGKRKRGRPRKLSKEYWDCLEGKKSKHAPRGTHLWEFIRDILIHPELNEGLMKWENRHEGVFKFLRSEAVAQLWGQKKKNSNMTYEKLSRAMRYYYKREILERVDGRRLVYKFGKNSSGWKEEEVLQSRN
Procedure, shortened: as §1

ETV1 = ETV1 (Homo sapiens, UniProt P50549 1-477)
Procedure, shortened: as §1

ERF = target: T8, ERF (Homo sapiens, UniProt P50548 1-548)
T8 sequence: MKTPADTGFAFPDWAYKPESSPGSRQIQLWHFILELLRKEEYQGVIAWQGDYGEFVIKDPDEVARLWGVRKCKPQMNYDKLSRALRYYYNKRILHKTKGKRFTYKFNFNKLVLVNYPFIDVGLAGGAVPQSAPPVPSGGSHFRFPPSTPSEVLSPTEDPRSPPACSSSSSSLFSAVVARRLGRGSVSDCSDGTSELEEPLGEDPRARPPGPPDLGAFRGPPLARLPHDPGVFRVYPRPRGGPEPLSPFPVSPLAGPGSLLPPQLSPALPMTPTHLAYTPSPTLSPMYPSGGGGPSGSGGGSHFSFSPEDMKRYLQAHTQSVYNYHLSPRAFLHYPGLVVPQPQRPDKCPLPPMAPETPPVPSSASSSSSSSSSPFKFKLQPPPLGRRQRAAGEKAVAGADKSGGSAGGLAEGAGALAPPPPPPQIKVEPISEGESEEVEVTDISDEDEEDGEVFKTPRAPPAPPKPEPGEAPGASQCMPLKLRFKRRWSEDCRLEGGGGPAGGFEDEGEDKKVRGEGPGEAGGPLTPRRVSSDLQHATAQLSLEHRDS
Procedure, shortened: as §1

ETV3L = target: T9, ETV3L (Homo sapiens, UniProt Q6ZN32 1-361)
T9 sequence: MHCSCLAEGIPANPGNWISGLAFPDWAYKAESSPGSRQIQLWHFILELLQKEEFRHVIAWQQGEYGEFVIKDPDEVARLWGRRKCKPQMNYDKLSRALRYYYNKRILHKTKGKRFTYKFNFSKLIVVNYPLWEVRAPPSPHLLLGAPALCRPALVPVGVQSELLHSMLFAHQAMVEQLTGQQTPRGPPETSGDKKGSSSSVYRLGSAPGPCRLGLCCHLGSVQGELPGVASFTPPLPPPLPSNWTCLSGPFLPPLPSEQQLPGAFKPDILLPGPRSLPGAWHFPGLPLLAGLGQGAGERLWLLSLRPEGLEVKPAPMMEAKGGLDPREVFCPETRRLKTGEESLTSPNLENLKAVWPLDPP
Procedure, shortened: as §1

ETS2 = target: T10, ETS2 (Homo sapiens, UniProt P15036 1-469)
T10 sequence: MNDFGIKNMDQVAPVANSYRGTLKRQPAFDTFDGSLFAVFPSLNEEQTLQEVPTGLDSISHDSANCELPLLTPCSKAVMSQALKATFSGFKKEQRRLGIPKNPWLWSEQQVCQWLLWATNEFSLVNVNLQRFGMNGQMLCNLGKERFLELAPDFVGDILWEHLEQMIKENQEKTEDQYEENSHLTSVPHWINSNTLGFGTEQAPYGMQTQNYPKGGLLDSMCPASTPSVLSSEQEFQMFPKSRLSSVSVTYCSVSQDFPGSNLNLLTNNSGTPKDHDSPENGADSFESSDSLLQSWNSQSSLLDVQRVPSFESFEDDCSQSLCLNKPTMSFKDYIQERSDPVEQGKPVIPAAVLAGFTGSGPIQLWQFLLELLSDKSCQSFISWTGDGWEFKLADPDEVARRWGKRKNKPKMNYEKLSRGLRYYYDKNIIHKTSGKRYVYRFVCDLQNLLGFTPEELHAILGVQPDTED
Procedure, shortened: as §1

SPDEF = target: T11, SPDEF (Homo sapiens, UniProt O95238 1-335)
T11 sequence: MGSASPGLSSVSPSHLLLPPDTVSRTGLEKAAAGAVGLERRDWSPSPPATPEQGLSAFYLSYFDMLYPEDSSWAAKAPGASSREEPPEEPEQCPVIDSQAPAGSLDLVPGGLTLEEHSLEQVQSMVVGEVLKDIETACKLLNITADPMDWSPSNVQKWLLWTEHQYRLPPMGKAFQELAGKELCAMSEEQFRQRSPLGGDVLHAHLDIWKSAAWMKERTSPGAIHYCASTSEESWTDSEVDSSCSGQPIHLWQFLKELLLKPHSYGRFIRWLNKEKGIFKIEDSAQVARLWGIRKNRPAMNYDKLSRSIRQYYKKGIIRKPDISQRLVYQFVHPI
Procedure, shortened: as §1

ETV7 = target: T12, ETV7 (Homo sapiens, UniProt Q9Y603 1-341)
T12 sequence: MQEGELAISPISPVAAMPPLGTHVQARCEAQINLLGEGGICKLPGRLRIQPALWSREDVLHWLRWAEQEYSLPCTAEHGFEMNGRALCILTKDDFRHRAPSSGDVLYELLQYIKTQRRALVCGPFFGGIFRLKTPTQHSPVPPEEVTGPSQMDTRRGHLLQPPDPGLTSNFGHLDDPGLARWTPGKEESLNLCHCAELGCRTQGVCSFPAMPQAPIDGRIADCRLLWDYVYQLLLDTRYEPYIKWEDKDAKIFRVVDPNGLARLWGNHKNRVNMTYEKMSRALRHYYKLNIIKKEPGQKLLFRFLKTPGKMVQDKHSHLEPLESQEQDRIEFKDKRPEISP
Procedure, shortened: as §1

ETV3 = target: T13, ETV3 (Homo sapiens, UniProt P41162-2 1-143)
T13 sequence: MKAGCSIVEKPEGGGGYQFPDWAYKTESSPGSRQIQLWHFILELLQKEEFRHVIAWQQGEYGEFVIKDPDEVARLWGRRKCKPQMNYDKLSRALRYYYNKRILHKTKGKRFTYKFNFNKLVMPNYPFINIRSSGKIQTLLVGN
Procedure, shortened: as §1

ETV6 = ETV6 (Homo sapiens, UniProt P41212 1-452)
Procedure, shortened: as §1

Chain of SPIB (Q01892 whole entry): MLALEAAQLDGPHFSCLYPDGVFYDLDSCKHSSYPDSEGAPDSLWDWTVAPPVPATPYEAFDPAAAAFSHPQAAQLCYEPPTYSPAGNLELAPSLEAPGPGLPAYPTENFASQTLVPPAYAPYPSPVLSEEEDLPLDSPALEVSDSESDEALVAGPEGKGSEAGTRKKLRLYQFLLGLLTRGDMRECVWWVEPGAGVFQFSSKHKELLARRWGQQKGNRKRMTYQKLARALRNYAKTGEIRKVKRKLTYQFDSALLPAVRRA
Chain of ETV1 (P50549 whole entry): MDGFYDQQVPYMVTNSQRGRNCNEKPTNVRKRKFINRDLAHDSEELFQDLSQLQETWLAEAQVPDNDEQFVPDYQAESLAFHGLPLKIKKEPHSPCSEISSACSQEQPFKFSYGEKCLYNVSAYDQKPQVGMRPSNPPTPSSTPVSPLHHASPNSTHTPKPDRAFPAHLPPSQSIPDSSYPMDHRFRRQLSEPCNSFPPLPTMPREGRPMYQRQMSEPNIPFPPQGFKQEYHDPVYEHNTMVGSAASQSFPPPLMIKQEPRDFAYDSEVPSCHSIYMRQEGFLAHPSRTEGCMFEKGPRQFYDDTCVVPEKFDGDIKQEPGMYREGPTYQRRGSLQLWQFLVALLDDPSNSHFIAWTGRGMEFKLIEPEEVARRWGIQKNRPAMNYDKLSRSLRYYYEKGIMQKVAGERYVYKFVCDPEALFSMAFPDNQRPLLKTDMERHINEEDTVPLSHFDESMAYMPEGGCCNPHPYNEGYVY
Chain of ELF1 (P32519 whole entry): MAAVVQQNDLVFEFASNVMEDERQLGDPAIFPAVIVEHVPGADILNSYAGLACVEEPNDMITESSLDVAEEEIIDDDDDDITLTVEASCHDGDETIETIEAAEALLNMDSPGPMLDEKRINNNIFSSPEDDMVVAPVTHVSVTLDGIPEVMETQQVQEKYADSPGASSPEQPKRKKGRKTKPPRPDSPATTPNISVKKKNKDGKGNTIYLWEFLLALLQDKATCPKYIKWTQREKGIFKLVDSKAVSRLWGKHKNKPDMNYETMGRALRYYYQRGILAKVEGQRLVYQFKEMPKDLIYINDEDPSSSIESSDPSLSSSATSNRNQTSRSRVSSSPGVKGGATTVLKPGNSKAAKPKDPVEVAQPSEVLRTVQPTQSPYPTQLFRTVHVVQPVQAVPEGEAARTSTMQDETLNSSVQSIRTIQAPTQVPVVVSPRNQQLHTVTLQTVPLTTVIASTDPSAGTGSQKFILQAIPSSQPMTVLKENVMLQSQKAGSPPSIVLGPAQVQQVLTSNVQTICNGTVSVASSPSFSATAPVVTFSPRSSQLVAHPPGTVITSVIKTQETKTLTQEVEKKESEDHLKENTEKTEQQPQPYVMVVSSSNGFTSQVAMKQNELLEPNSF
Chain of ETV5 (P41161 whole entry): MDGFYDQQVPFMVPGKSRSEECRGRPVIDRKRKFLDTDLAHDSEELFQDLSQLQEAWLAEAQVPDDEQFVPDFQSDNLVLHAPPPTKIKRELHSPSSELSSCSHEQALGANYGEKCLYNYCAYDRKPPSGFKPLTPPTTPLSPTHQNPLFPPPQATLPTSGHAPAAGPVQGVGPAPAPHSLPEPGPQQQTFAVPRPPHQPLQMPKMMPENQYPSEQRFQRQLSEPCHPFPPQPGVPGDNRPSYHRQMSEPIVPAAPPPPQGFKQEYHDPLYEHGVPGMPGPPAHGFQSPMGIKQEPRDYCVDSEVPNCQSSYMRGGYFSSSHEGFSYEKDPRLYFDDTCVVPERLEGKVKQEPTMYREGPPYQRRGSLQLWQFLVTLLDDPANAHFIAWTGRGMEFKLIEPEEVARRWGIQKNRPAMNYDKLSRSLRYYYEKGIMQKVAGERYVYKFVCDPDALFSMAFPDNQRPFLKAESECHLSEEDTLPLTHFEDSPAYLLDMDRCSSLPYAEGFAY
Chain of ETV6 (P41212 whole entry): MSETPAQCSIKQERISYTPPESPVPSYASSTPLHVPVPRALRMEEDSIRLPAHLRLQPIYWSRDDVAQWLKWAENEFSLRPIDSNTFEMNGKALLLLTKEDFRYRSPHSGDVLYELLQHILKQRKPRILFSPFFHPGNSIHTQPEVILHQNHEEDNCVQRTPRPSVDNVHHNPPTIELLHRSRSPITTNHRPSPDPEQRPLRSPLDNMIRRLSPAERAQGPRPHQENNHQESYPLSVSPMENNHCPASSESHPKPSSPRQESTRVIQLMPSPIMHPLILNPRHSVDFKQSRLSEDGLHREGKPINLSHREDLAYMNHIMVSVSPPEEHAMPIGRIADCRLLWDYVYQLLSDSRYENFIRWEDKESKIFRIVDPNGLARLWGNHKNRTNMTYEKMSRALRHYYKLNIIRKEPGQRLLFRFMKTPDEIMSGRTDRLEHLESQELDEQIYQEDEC

Sequence: TGTAAG
- binding signal (ELK1): 1.06 fold enrichment (6-mer frequency, TF over GST control)
- binding signal (GABPA): 1.03 fold enrichment (6-mer frequency, TF over GST control)
- binding signal (ERG): 1.07 fold enrichment (6-mer frequency, TF over GST control)
- binding signal (ELF1): 1.11 fold enrichment (6-mer frequency, TF over GST control)
- binding signal (EHF): 1.16 fold enrichment (6-mer frequency, TF over GST control)
- binding signal (SPIB): 1.06 fold enrichment (6-mer frequency, TF over GST control)
- binding signal (FEV): 1.06 fold enrichment (6-mer frequency, TF over GST control)
- binding signal (ETV5): 1.08 fold enrichment (6-mer frequency, TF over GST control)
- binding signal (ELK4): 1.06 fold enrichment (6-mer frequency, TF over GST control)
- binding signal (ELF3): 1.3 fold enrichment (6-mer frequency, TF over GST control)
- binding signal (ETV1): 1.06 fold enrichment (6-mer frequency, TF over GST control)
- binding signal (ERF): 1.11 fold enrichment (6-mer frequency, TF over GST control)
- binding signal (ETV3L): 1.03 fold enrichment (6-mer frequency, TF over GST control)
- binding signal (ETS2): 1.04 fold enrichment (6-mer frequency, TF over GST control)
- binding signal (SPDEF): 1.13 fold enrichment (6-mer frequency, TF over GST control)
- binding signal (ETV7): 1.04 fold enrichment (6-mer frequency, TF over GST control)
- binding signal (ETV3): 1.17 fold enrichment (6-mer frequency, TF over GST control)
- binding signal (ETV6): 1.14 fold enrichment (6-mer frequency, TF over GST control)
